Only some compounds are listed: those with a hit (about 3.2% of all), similar ones and a draw of the others.
rCAG RNA binder = molecules binding r(CAG) RNA repeats; r(CAG) RNA repeat, TO-PRO-1 dye displacement fluorescence; AID 651821; inhibition, % at 3 µM; 370,000 compounds, 1.3% hits;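 active = inhibition above the plate cutoff, the mean of all test compounds on that plate plus 3 SD, cut at about 35% in these data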;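 also: 0% = DMSO alone and 100% = 100 µM mitoxantrone as full dye displacement; higher means more dye released from RNA so lower well fluorescence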
Pemphigus Ab inh = blocks pemphigus antibody binding to human desmoglein-3; 310,000 compounds, 0.48% hits; binding (percent of control), % at 10 µM; AID 588358; P32926; DSG3-coupled beads, scFv-anti-DSG3-GFP binding, flow cytometry; hits give low values;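 active = binding more than 3 SD below its plate's average and above zero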;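 also: hits lower antibody fragment binding to DSG3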
Target sequence (P32926 whole entry, looked up, the tested form may be a part): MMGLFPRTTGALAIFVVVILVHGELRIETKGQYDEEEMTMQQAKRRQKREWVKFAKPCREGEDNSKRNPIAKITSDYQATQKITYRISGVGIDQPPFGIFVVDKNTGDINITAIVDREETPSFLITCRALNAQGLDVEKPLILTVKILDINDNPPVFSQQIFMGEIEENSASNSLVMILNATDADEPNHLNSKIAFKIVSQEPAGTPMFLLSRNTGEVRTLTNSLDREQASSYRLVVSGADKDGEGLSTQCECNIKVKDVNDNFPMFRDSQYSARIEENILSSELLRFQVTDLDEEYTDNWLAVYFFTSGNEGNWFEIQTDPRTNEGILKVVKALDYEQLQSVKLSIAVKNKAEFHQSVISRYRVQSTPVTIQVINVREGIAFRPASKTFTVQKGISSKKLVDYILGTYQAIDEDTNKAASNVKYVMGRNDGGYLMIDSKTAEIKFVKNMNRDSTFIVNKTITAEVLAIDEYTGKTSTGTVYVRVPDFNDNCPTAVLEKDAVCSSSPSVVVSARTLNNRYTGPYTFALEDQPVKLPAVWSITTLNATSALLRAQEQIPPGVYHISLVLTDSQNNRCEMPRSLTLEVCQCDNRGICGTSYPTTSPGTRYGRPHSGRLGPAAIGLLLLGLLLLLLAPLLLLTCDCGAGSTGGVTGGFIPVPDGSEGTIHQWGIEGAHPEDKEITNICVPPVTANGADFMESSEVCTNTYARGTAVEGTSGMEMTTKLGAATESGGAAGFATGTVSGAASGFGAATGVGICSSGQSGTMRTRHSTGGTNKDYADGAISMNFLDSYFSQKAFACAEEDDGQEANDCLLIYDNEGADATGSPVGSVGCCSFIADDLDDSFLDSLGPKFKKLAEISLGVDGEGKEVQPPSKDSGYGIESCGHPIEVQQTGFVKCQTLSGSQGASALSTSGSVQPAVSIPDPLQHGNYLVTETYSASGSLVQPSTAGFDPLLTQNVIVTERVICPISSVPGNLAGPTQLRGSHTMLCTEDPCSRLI
MsrA act = activators of bovine methionine sulfoxide reductase A. purified bovine MsrA, absorbance read-out. activation, % at 10.6 µM. 360,000 compounds, 0.3% hits. AID 602163; in the data active = activation above about 7.5%;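 also: 0% = vehicle and 100% = reference activator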
MsrA inh = bovine MsrA inhibition; purified bovine MsrA, absorbance read-out; inhibition, % at 15.5 µM; 360,000 compounds, 0.75% hits; AID 651718;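 also: 0% = vehicle wells with enzyme and 100% = reference inhibitor wells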
NadD block = inhibitors of Staphylococcus aureus NadD. purified NadD enzyme, colorimetric absorbance read-out. inhibition, % at 20 µM. 360,000 compounds, 0.78% hits. AID 602399; in the data active = inhibition above about 26%
DAGLB inhibitor = blocks human DAGLB lipase activity; HEK293T DAGLB membrane lysate, EnzChek fluorogenic substrate; inhibition, % at 5.17 µM; Q8NCG7; 340,000 compounds, 0.059% hits; in the data active = inhibition above about 34%;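 also: 0% = enzyme with vehicle and 100% = wells lacking enzyme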
MsrA inh confirm = confirmation of bovine MsrA inhibitors | shares compounds with MsrA inh | AID 651822 | 2,300 compounds, 41% hits | inhibition, % at 15.5 µM | purified bovine MsrA, absorbance read-out;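 also: coupled to thioredoxin reductase with NADPH and selenocystamine and DMSO as substrate; 0% = vehicle only and 100% = full effect of reference inhibitor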
rCAG binder conf = r(CAG) RNA repeat binding, confirmation; TO-PRO-1 dye displacement fluorescence; inhibition, % at 3 µM; AID 652065; shares compounds with rCAG RNA binder; 4,300 compounds, 70% hits;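 active = inhibition above a per-plate cutoff, the mean inhibition of sample wells plus 3 SD, cut at about 35% in these data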;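 also: loss of TO-PRO-1 fluorescence as compound displaces dye from 1x1 AA loop RNA; 0% = DMSO only wells and 100% = 100 µM mitoxantrone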
DNA CAG counter = disrupts DNA CAG TO-PRO-1 complex, flagging rCAG hits. d(CAG) DNA oligo TO-PRO-1 dye displacement, fluorescence. inhibition, % at 3 µM. shares compounds with rCAG RNA binder. 4,300 compounds, 94% hits;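 active = inhibition above its plate's cutoff, the mean test-well inhibition plus 3 SD, cut at about 4.8% in these data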;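 also: 0% = DNA dye mix with DMSO and 100% = 100 µM mitoxantrone; hits displace the dye from DNA and so lower well fluorescence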
* marks the source's active call; other numbers are inactive results. Rule as the data show it, unless noted: active = inhibition above about 4.5%; inactive = the rest.

How did O=[N+]([O-])c1cc(/C=N/Nc2nc3ccccc3[nH]2)c(O)cc1O do in these assays?
rCAG RNA binder: 36*; MsrA inh: 5.7*; MsrA inh confirm: 5.0*; rCAG binder conf: 29; DNA CAG counter: 13*

Results for COc1cc(/C=N/NC(=O)C(Cc2c[nH]c3ccccc23)NC(=O)OCc2ccccc2)cc([N+](=O)[O-])c1O (stereo unspecified) ?
rCAG RNA binder: 83*; Pemphigus Ab inh: 94; MsrA act: -7; MsrA inh: 5.8*; NadD block: 42*; DAGLB inhibitor: 30; MsrA inh confirm: 5.2*; rCAG binder conf: 81*; DNA CAG counter: 47*

What do the screens show for `O=C(O)CC/C(=N\Nc1ccc(S(=O)(=O)N2CCOCC2)cc1[N+](=O)[O-])c1cccs1`?
rCAG RNA binder: 56*; Pemphigus Ab inh: 92; MsrA act: -12; MsrA inh: 4.9*; NadD block: 3; DAGLB inhibitor: 26; MsrA inh confirm: 4.7*; rCAG binder conf: 59*; DNA CAG counter: 23*

How did O=C(O)c1cccc(Nc2nc3ccccc3nc2NS(=O)(=O)c2ccccc2)c1 do in these assays?
rCAG RNA binder: 36*; Pemphigus Ab inh: 97; MsrA act: -4; MsrA inh: 3; NadD block: 4; DAGLB inhibitor: 6; rCAG binder conf: 39*; DNA CAG counter: 12*

How did N#CC(/C(=N/S(=O)(=O)c1cccs1)c1ccccc1)c1nc2ccccc2[nH]1 (stereo unspecified) do in these assays?
rCAG RNA binder: 42*; Pemphigus Ab inh: 103; MsrA act: -3; MsrA inh: 5.0*; NadD block: -1; DAGLB inhibitor: 2; MsrA inh confirm: 5.8*; rCAG binder conf: 23; DNA CAG counter: 4

How did COc1cccc(/C=C2/SC(=O)N(CC(=O)N3CCc4ccccc4C3)C2=O)c1OCC(=O)O do in these assays?
rCAG RNA binder: 37*; MsrA act: -6; MsrA inh: 4.8*; NadD block: 5; DAGLB inhibitor: 3; MsrA inh confirm: 4; rCAG binder conf: 36*; DNA CAG counter: 9.7*

Results for Cc1[nH]c2ccccc2c1/C=N/NC(=O)c1cccc(Br)c1 ?
Pemphigus Ab inh: 188; MsrA act: -1; NadD block: -1; DAGLB inhibitor: 2

How did O=C(Cc1ccc2c(c1)CCCC2)Nc1ccccc1Br do in these assays?
rCAG RNA binder: -4; Pemphigus Ab inh: 98; MsrA act: -1; MsrA inh: 1; NadD block: -2; DAGLB inhibitor: -11

Results for CC(=O)c1cccc(S(=O)(=O)N2CCCC(c3nc4c(nnn4Cc4ccccc4Cl)c(=O)[nH]3)C2)c1 (stereo unspecified) ?
rCAG RNA binder: 11; Pemphigus Ab inh: 99; MsrA act: -5; MsrA inh: 1; NadD block: 3; DAGLB inhibitor: 0

How did COc1cccc(-c2cccc(-c3nc(C(=O)NCc4ccc5c(c4)OCO5)cc4c3[C@H](CCO)N(S(=O)C(C)(C)C)C4)c2)c1 (stereo partly specified) do in these assays?
rCAG RNA binder: 19; MsrA act: 1; MsrA inh: 0; NadD block: 27

Results for Cc1ccccc1N1C(=O)C2C3CC(=O)C(c4ccccc43)C2C1=O (stereo unspecified) ?
rCAG RNA binder: -5; Pemphigus Ab inh: 102; MsrA act: -3; MsrA inh: 1; NadD block: -3; DAGLB inhibitor: 1

Results for COc1cc(-n2c(C)nc3cc(C(=O)N4CCCC4)ccc32)cc(OC)c1OC ?
rCAG RNA binder: 1

Results for O=C(O)CN1C(=O)/C(=C/c2ccc(SCc3ccccc3)o2)SC1=S ?
rCAG RNA binder: 41*; Pemphigus Ab inh: 99; MsrA act: -7; MsrA inh: -1; NadD block: 13; DAGLB inhibitor: 3; rCAG binder conf: 59*; DNA CAG counter: 31*

How did CC(COc1cccc(Cl)c1)CN1CCC(C(O)(c2ccccc2)c2ccccc2)CC1 (stereo unspecified) do in these assays?
rCAG RNA binder: 3

Results for CSc1ccc(/C=C(\C(=O)O)c2ccc(S(=O)(=O)N3CCCCC3)s2)cc1 ?
rCAG RNA binder: 59*; Pemphigus Ab inh: 104; MsrA act: -16; MsrA inh: 5.9*; NadD block: 6; DAGLB inhibitor: 5; MsrA inh confirm: 2; rCAG binder conf: 55*; DNA CAG counter: 20*

How did COC(=O)[C@]12C[C@H](CC(=O)NCc3cccs3)C(=O)N(Cc3ccc(Cl)cc3Cl)C1=C[C@H](COCc1ccccc1)O[C@@H]2C do in these assays?
rCAG RNA binder: 8

What do the screens show for `CCOC(=O)C1=C(O)/C(=C/c2ccc(OCC(=O)O)c(OCC)c2)SC1=Nc1ccc(OC)cc1`?
rCAG RNA binder: 56*; Pemphigus Ab inh: 98; MsrA act: -2; MsrA inh: 4.7*; NadD block: -1; DAGLB inhibitor: 6; MsrA inh confirm: 3; rCAG binder conf: 64*; DNA CAG counter: 22*

Results for COc1ccc2c(C)cc(SCC(=O)Nc3nsc(-c4ccc(C)cc4)n3)nc2c1 ?
rCAG RNA binder: 1; Pemphigus Ab inh: 110; MsrA act: -1; MsrA inh: -1; NadD block: 3; DAGLB inhibitor: -1

How did CCOc1ccc(NC(=S)NNc2ccnc3cc(Cl)ccc23)cc1 do in these assays?
rCAG RNA binder: 15; Pemphigus Ab inh: 114; MsrA act: -6; MsrA inh: 0; NadD block: 14; DAGLB inhibitor: 3

How did C/C(=N\N=C(/N)SC1CC(=O)N(c2ccccc2)C1=O)c1cccs1 (stereo unspecified) do in these assays?
rCAG RNA binder: 42*; Pemphigus Ab inh: 102; MsrA act: -7; MsrA inh: 5.1*; NadD block: 5; DAGLB inhibitor: 3; MsrA inh confirm: 2; rCAG binder conf: 35*; DNA CAG counter: 8.3*

What do the screens show for `C=C1[C@@H](O)[C@H](Cc2ccccc2)N(Cc2ccccc2Br)S1(=O)=O`?
rCAG RNA binder: 0; Pemphigus Ab inh: 99; MsrA act: -4; MsrA inh: -1; NadD block: -6; DAGLB inhibitor: 6

Results for COCCNC(=O)C1Nc2ccc(C(F)(F)F)cc2C2C=CCC12 (stereo unspecified) ?
rCAG RNA binder: 44*; Pemphigus Ab inh: 96; MsrA act: -2; MsrA inh: -1; NadD block: -2; DAGLB inhibitor: 3; rCAG binder conf: 2; DNA CAG counter: 2
